# Experimental data: ChEMBL document CHEMBL4513216, “Probing the Open Global Health Chemical Diversity Library for Multistage-Active Starting Points for Next-Generation Antimalarials” (ACS Infect Dis, 2020)
# About 8,600 (12%) of roughly 69,000 compounds showed an effect of 50% or more. The full list was thinned out, with strong results kept by preference.
# Tested on: Plasmodium berghei
# Assay: Screen against P. berghei liver stage (PbLuc), transformed with Luciferase, at 10uM
# Assay type: functional, HepG2
# Details: tested at 10 uM
row,Compound,INHIBITION [%]
1,CC(C)Cc1noc(-c2ccc(NCc3noc(C(C)C)n3)nc2)n1,-26
2,COc1ccsc1C(=O)N1CCCN(Cc2cscn2)CC1,-51.5
3,O=C1C[C@H]2[C@H](CCN2C(=O)c2ccno2)N1CC1CC1,41.4
4,Cc1ccc(C(=O)NS(=O)(=O)Cc2ccon2)c(C)c1,12.8
5,CCCS(=O)(=O)N1CCC(NCc2c(C)nn(C)c2OC)CC1,-10.9
6,Cc1ccccc1N1CCN(c2nc(N(C)C)nc3c2CCNC3)CC1,88.5
7,Cc1ccccc1C(C(=O)NCCS(C)(=O)=O)N(C)C (stereo not drawn),22.6
8,CN1C(=O)CCC12CCC(NC(=O)NCc1cccnc1)CC2 (stereo not drawn),28.5
9,Cn1nc(C2CCN(C(=O)CCN3CCOCC3)CC2)c2cccnc21,32.8
10,Cc1nc(CNCC2Cn3nncc3CO2)cs1 (stereo not drawn),5.89
11,CC(=O)N1N=C(c2ccco2)OC1C(=O)N(C)CCc1ccccc1 (stereo not drawn),24.3
12,c1ccc(-c2nc(CCNC3CCOC4(CCOCC4)C3)no2)cc1 (stereo not drawn),-6.34
13,COCCCN1CC2(CCN(Cc3ncc[nH]3)CC2)CC1=O,28.7
14,Cc1nccn1[C@@H]1CC[C@@H](N(C)S(=O)(=O)c2cccc(F)c2)[C@H]1O,16.96
15,O=C(Cc1ccccc1Cl)Nc1cnn(C2CCOC2)c1 (stereo not drawn),51.8
16,O=C(CN1CCOC(c2ccc(Cl)c(Cl)c2)C1)NCc1ccco1 (stereo not drawn),21.5
17,CN(C)C(=O)CN1CCC2(CCCN(Cc3cccnc3)C2)C1=O (stereo not drawn),72.9
18,CC(CN1CCC(c2ccccc2)CC1)n1cnc2ccccc21 (stereo not drawn),56.2
19,O=C(NCc1ccc(-n2cncn2)nc1)c1cnccn1,48.3
20,CSc1nccc(N2CCC(NCc3nc(C)cc(C)n3)CC2)n1,8.7
21,O=C(NC1CCN(c2ccc(-c3ccccc3F)nn2)C1)C1CCC1 (stereo not drawn),60.8
22,Cc1occc(=O)c1OCc1noc(C(=O)NCC2CC2)n1,33.5
23,COc1cc(CN(C)C(=O)NCC(=O)NC(C)C)ccc1SC,14.3
24,Cc1cnn(Cc2cc(F)ccc2F)c1NC(=O)C1CCOCC1,72.3
25,CCc1ncc2c(n1)CN(Cc1nc(-c3cccs3)no1)CC2,28.8
26,CC(C)C(C(=O)N1CCN(c2nccs2)CC1)n1cncn1 (stereo not drawn),5.03
27,CS(=O)(=O)N1CCOCC2(CCN(C(=O)c3cccnc3)CC2)C1,18.5

row,Compound,INHIBITION [%]
1,Cc1ccccc1-c1cc(NC(=O)Cn2ccccc2=O)n(C)n1,-3.94
2,CCn1cc(CN2CCCN(C(=O)CCc3nccs3)CC2)cn1,1.78
3,CN(C[C@@H]1CCC[C@@H]2CN(Cc3cccnc3)C[C@@H]21)C1CC1,-5.63
4,COc1ccc(C(=O)N(C)Cc2cccc(C#N)c2)c(OC)c1OC,50.1
5,Cn1cc(NC(=O)c2cccc3cccnc23)ccc1=O,-10.8
6,O[C@]12CCNC[C@H]1CN(c1ccnc3ccccc13)CC2,56.7
7,Cc1ncc2c(n1)CN(Cc1nc(-c3ccsc3)oc1C)CC2,-4.92
8,COCCN1CCN(Cc2noc(C3CC3)n2)CC1C (stereo not drawn),20.1
9,CCOc1cc(=O)n2c(c1C(=O)OCc1ccc(OC)cc1)CCCC2,27.6
10,Cc1ncc2c(n1)CN(CC(=O)Nc1nccs1)CC2,1.78
11,CC(CCN(C)C)NC(=O)N1CCSC(C)(C)C1 (stereo not drawn),60.3
12,COc1cccc([C@@]2(O)CC[C@@H]3CN(C(=O)c4cn(C)nc4C)C[C@@H]32)c1,-1.95
13,O=C(CC1CC1)N1C[C@@H]2CCN(c3cnccn3)C[C@@H]2C1,15.7
14,COc1ccc(OCCN(C)S(=O)(=O)c2cnn(C)c2)cc1,11.5
15,Cc1ncsc1-c1ccn(CC(=O)Nc2cnn(C)n2)n1,85.7
16,COCc1cncc2c1CCN(C(=O)c1ccc(C)o1)C2,7.11
17,O=C(Cc1csc(-c2ccco2)n1)N1CCN(c2ccccc2O)CC1,-44.3
18,Cc1cnn(CC(C)NCc2ccncc2)c1 (stereo not drawn),-17.6
19,O=C1CC2(CCCNC2)C(=O)N1Cc1ccc(F)cc1 (stereo not drawn),4.06
20,Cc1cccc(N2CCN(C(=O)Cc3ccccc3O)C(C)C2)n1 (stereo not drawn),6.83
21,CCOCC(=O)N1Cc2nccn2CC(CN2CCCC2)C1 (stereo not drawn),34.6
22,CC(C)(C)c1cnc(CN2CCC(NC(=O)C3CCOCC3)CC2)o1,30.8
23,Cc1ncc(CNC(=O)NCC(C)Oc2ccccc2F)s1 (stereo not drawn),-47.3
24,CC(=O)N1CCCC(C(=O)N2CCN(Cc3cc(C)on3)CC2)C1 (stereo not drawn),71.2
25,Cc1nc(C)n(CC2CCCN2Cc2nc(-c3ccco3)no2)n1 (stereo not drawn),29.645
26,CCC(CNC(=O)c1ccc(=O)[nH]n1)N1CCc2ccccc2C1 (stereo not drawn),28.5
